Screens: PubChem, National Center for Advancing Translational Sciences (NCATS)
Compounds with a hit are over-represented: about 7.4% of the library has one in this group of screens.
SMN2 splice enh: enhancers of SMN2 splice variant expression; actives 2.8% (n = 210,000); Potency, µM (highest dose often 46.1 µM), without a hit: at the top dose activity change, positive = activation, hits mostly activators; AID 1458; HEK293 SMN2-luciferase splicing reporter, luminescence, 30-36 h; note: % of control where 0% means no effect; nearly all actives have a fitted effect of over 55% in size
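HEK293 cells carry an SMN2 minigene-luciferase reporter in which exon 7 inclusion puts luciferase in frame. Cells were seeded at 2000 cells/well, attached for 10-12 hours, then exposed to compounds for 30-36 hours at 37C before ONE-Glo luminescence.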
Rab9 promoter act: Rab9 promoter activation. Huh7 Rab9 promoter-luciferase reporter, luminescence, 24 h. Potency, µM (top dose mostly 9.22 µM), without a hit: top-dose activation, negative = inhibition, hits mostly activators. actives 2.8% (n = 320,000); note: % of control where 0% means no effect; nearly all actives have a fitted effect of over 60% in size
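Cells were plated at 1500 per well in reduced-serum medium with 10% FBS and left 2 h. Compound in DMSO was then added for 24 h at 37 °C. Reporter signal was read by luminescence after 10 min with luciferase detection reagent.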
NPC1 promoter act: activates the NPC1 promoter; Potency, µM (series often up to 9.22 µM), for the others: top-dose activation, actives largely listed as activators; Huh7 NPC1 promoter luciferase reporter, 24 h; AID 485313; actives 2.4% (n = 320,000); note: % of control where 0% means no effect; nearly all actives have a fitted effect of over 60% in size
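Stable NPC1-promoter luciferase Huh7 line; cpd (DMSO) 24 h, 37 °C, 5% CO2; Amplite luciferase reagent 10 min RT; luminescence readout. qHTS format.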
FLuc counter: firefly luciferase modulation, counter-screen for miR-21 project | P08659 | purified FLuc, Km substrates, luminescence inhibition | Potency, µM (top dose mostly 57.5 µM), inactives show at the highest dose activity change, negative = inhibition, actives largely listed as inhibitors | actives 6.9% (n = 360,000);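 note: plate controls were vehicle for no effect and reference inhibitor for full effect; nearly all actives have a fitted effect of over 55% in size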
Target sequence (P08659 whole entry, looked up): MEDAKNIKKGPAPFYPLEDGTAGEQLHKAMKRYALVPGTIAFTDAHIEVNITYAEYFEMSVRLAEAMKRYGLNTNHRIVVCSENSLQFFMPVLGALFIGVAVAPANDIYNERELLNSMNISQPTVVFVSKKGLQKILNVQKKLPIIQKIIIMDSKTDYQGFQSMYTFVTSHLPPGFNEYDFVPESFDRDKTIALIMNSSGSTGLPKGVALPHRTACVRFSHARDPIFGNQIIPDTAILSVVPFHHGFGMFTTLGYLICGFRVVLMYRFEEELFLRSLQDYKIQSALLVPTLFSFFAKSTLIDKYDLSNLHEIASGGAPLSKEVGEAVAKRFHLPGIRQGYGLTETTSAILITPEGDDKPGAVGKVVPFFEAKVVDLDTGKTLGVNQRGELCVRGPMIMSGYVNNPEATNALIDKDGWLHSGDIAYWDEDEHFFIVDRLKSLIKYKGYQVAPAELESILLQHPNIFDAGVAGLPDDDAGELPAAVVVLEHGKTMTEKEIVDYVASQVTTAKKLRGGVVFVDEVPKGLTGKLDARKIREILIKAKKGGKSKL
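Purified P. pyralis luciferase (10nM final) with 10uM D-luciferin and 10uM ATP (Km levels) in 50mM Tris acetate pH 7.5, 10mM Mg acetate, 0.01% Tween-20, 0.05% BSA; qHTS 6-point titration, ~60 µM downward; luminescence read.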
ELG1 genotoxic: genotoxicity induction in ELG1-luciferase HEK293T cells; actives 1.3% (n = 330,000); AID 504466; Potency, µM (doses to about 46 µM), for the others: top-dose activity change, positive = activation, actives largely listed as activators; HEK293T ELG1-luciferase reporter, luminescence, 16 h; note: % of control where 0% means no effect; nearly all actives have a fitted effect of over 60% in size
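DMSO vehicle served as control against compound-treated ELG1-luciferase HEK293T cells; exposure lasted 16 hr at 37 °C and 5% CO2, followed by ONE-Glo luminescence detection after 30 min.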
* = called active by the depositor; [ ] = remark or other dose. Calls come from the whole dose curve; as a rule, active = well fitted curve in the direction sought with a large enough effect; inconclusive = small, poorly fitted or top-dose-only effect, or another doubt; inactive = no such curve, though single readings can be large; an effect the other way counts as inactive or inconclusive. Potency is the fitted concentration of half-maximal effect.

How did CN(CCC(=O)O)C1=Nc2ccc(Cl)cc2C(c2ccccc2)=[N+]([O-])C1 do in these assays?
SMN2 splice enh: 4%[9.22 µM]

Results for N[C@@H](Cc1ccccc1)P(=O)(O)O ?
SMN2 splice enh: -1%[9.22 µM]

What do the screens show for `COc1ccc(NC2CC(=O)N(C(C)C)C2=O)cc1` (stereo not given)?
SMN2 splice enh: 16µM*; Rab9 promoter act: 3.2µM*; NPC1 promoter act: inconclusive; FLuc counter: 15µM*; ELG1 genotoxic: 4.1µM*

How did CCOc1ccc(-c2cc(C(=O)N3CCN(c4cccc(C(F)(F)F)c4)CC3)c3ccccc3n2)cc1 do in these assays?
FLuc counter: 2.4µM*

How did CN(C)C(=O)Oc1cccc(NC(=O)c2ccccc2C(F)(F)F)c1 do in these assays?
Rab9 promoter act: -2%; NPC1 promoter act: -1%; FLuc counter: -2%; ELG1 genotoxic: -1%

What do the screens show for `O=c1[nH]c(=O)n(-c2ccc(F)cc2)c(O)c1/C=C1\C=Nc2ccccc21`?
Rab9 promoter act: -4%; NPC1 promoter act: 1%; FLuc counter: 6%; ELG1 genotoxic: -1%

Results for O=C(c1cc(-c2ccccc2)nc2ccccc12)N1CCC2(CC1)OCCO2 ?
SMN2 splice enh: 0%; Rab9 promoter act: 2%; NPC1 promoter act: -2%; FLuc counter: inconclusive; ELG1 genotoxic: 0%

Results for CC1=NN(c2ccccc2)C(=O)C1/C=C1/C(=O)NC(=O)N(c2cccc(C)c2)C1=O (stereo not given) ?
SMN2 splice enh: -11%; Rab9 promoter act: -6%; NPC1 promoter act: -1%; FLuc counter: 13µM*; ELG1 genotoxic: -4%

How did Nc1ccccc1O.O.O=C(O)[C@H]1[O][Sb][O][C@H]1C(=O)O do in these assays?
SMN2 splice enh: -26%[9.22 µM]

What do the screens show for `COC(=O)C(O)(c1ccc(NC(=O)c2ccccc2)cc1)C(F)(F)F` (stereo not given)?
Rab9 promoter act: inconclusive; NPC1 promoter act: inconclusive; FLuc counter: 19µM*; ELG1 genotoxic: 9%

How did Cc1ccc(CNC(=O)c2ccccc2NC(=O)c2nsc3ccccc23)cc1 do in these assays?
FLuc counter: 17µM*

How did [O-]/[N+](=C/c1cccnc1)c1ccc(Br)cc1 do in these assays?
SMN2 splice enh: 13µM*; Rab9 promoter act: 2.8µM*; NPC1 promoter act: 5.6µM*; FLuc counter: -4%[2.3 µM]; ELG1 genotoxic: inconclusive

Results for C=CCc1ccc(OCCn2nnc3ccccc32)c(OC)c1 ?
Rab9 promoter act: 4µM*; NPC1 promoter act: 2.8µM*; FLuc counter: 11µM*; ELG1 genotoxic: 16µM*

How did Cn1cc(C=C2C(=O)NC(=O)NC2=O)c2ccccc21 do in these assays?
Rab9 promoter act: -3%; NPC1 promoter act: 0%; FLuc counter: -9%; ELG1 genotoxic: 1%

How did Cc1ccc(-c2nn(Cc3ccccc3)cc2C=O)cc1C do in these assays?
SMN2 splice enh: 6%; Rab9 promoter act: 23%; NPC1 promoter act: 17%; FLuc counter: 27µM*; ELG1 genotoxic: 1%

What do the screens show for `CCCCNC(=O)Nc1ccc(C(O)(C(=O)OC)C(F)(F)F)cc1` (stereo not given)?
Rab9 promoter act: 13%; NPC1 promoter act: 13%; FLuc counter: inconclusive; ELG1 genotoxic: 16%

Results for Nc1c(C(=O)Nc2ccc(F)c(Cl)c2)sc2nc3c(cc12)N1CCC3CC1 ?
SMN2 splice enh: -45%; FLuc counter: 8.5µM*

What do the screens show for `CCC(=Nc1cc(OC)ccc1OC)c1c(O)[nH]c(=O)[nH]c1=O`?
SMN2 splice enh: -9%; Rab9 promoter act: -3%; NPC1 promoter act: -3%; FLuc counter: 3%; ELG1 genotoxic: 6%

How did c1ccc(CN2CCc3nc4ccccc4cc3C2)cc1 do in these assays?
Rab9 promoter act: inconclusive; NPC1 promoter act: inconclusive; FLuc counter: 12µM*; ELG1 genotoxic: inconclusive

How did O=C(Nc1ccc2c(c1)OCO2)c1cccn(Cc2cccc([N+](=O)[O-])c2)c1=O do in these assays?
FLuc counter: 5%

How did [N-]=[N+]=CC(=O)CC[C@H](N)C(=O)O do in these assays?
SMN2 splice enh: 1%[9.22 µM]

How did Clc1cccc(C(Cl)(Cl)Cl)n1 do in these assays?
SMN2 splice enh: -4%

How did CCN(CC)C(=O)c1ccc(NC(=O)c2c(C)noc2C)cc1 do in these assays?
Rab9 promoter act: -2%; NPC1 promoter act: -1%; FLuc counter: 3%; ELG1 genotoxic: 5%

What do the screens show for `O=C(NCc1ccccc1)c1cccn(Cc2ccccc2)c1=O`?
Rab9 promoter act: -6%; NPC1 promoter act: -1%; FLuc counter: 0%; ELG1 genotoxic: -6%

Results for CC(C)(C)n1cc(C(=O)c2ccc3ccccc3c2O)cn1 ?
SMN2 splice enh: -72%; Rab9 promoter act: 0.56µM*; NPC1 promoter act: 0.45µM*; FLuc counter: 0.67µM*; ELG1 genotoxic: inconclusive

Results for O=C1C(Cl)=C(Cl)C(=O)C(Cl)=C1Cl ?
SMN2 splice enh: -8%

What do the screens show for `Cc1ccc(S(=O)(=O)CC(=O)c2cc(C)c(OC(=O)N(C)C)c(C)c2)cc1`?
SMN2 splice enh: -13%; Rab9 promoter act: -4%; NPC1 promoter act: 2%; FLuc counter: -12%; ELG1 genotoxic: 3%

What do the screens show for `Cc1nn(CC(C)C)c(Cl)c1C(=O)NC1CCC(C)CC1` (stereo not given)?
Rab9 promoter act: 4µM*; NPC1 promoter act: 2.2µM*; FLuc counter: 8.5µM*; ELG1 genotoxic: 9.2µM*

How did CCOC(=O)CC(SP(=O)(OC)OC)C(=O)OCC (stereo not given) do in these assays?
SMN2 splice enh: -4%

How did COc1ccc(N=Cc2c(O)n(Cc3ccccc3)c(=S)[nH]c2=O)c(OC)c1 do in these assays?
Rab9 promoter act: inconclusive; NPC1 promoter act: inconclusive; FLuc counter: 1.2µM*; ELG1 genotoxic: inconclusive

Results for Cc1nn(Cc2ccccc2Cl)c(Cl)c1C(=O)OCC(=O)NC(=O)NC1CCCCC1 ?
SMN2 splice enh: -31%; Rab9 promoter act: 0%; NPC1 promoter act: -1%; FLuc counter: -8%; ELG1 genotoxic: -1%

How did CNC(=O)c1cccn(Cc2ccc(C(F)(F)F)cc2)c1=O do in these assays?
SMN2 splice enh: -8%; Rab9 promoter act: 14%; NPC1 promoter act: -14%; FLuc counter: 0%; ELG1 genotoxic: 18µM*

Results for CC(Cc1ccccc1)NC(=O)/C=C/C(=O)O (stereo not given) ?
SMN2 splice enh: 3%; Rab9 promoter act: -2%; NPC1 promoter act: 0%; FLuc counter: -6%; ELG1 genotoxic: 0%

Results for Cc1ncc([N+](=O)[O-])n1CCN=[N+]=[N-] ?
SMN2 splice enh: -11%[9.22 µM]
